Experimental data: ChEMBL document CHEMBL3988442, “University of Dundee, Small-Polar-MMV Screening Library” (2021)
Screen size: about 48,000 compounds; about 13,000 (27%) showed an effect of 50% or more. This is one part of the list.

system: Wolbachia pipientis; assay: Anti-Wolbachia Cell-Based Screen; assay type: functional; parameters: scale not given: in the data most compounds retested in dose-response had high values; settings: 5 µM

| Compound | Percent Effect [%] |
| --- | --- |
| CC1CCCCN1C(=O)c1n[nH]c(=O)c2ccccc12 (configuration not stated) | 115.2 |
| Cc1nnn2c1COCC(CNC(=O)c1ccnnc1)C2 (configuration not stated) | -2.264 |
| CNC(=O)c1cc2c(s1)CCN(C(=O)CCC1CCCN(C)C1)C2 (configuration not stated) | -26.69 |
| CCCN(CCc1ccccn1)C(=O)Cn1cnnn1 | 104.6 |
| CN(CC(=O)Nc1ccc(Br)cn1)C(=O)Cc1ccc(O)cc1 | -6.927 |
| COc1ccc(CN2CCC3(CC(=O)N(c4cccc(F)c4)C3)C2)cc1.O=C(O)C(F)(F)F (configuration not stated) | 28.15 |
| CC(=O)N1CCC2(CC1)CNc1ccc(F)cc12 | -3.15 |
| Cc1cccc(N2CCC(N3CCC4(CN(C)C(=O)O4)C3)CC2)c1C (configuration not stated) | 10.35 |
| Cc1nn(C)c(N(C)C)c1CNCc1ccc(C(=O)N(C)C)cc1 | 123.8 |
| CCc1nnc(CNC(=O)CCN2CCN(c3cccc(C)c3)CC2)s1 | 7.202 |
| Cc1[nH]c(=O)[nH]c(=O)c1CN1CCCC(CCc2ccc(F)c(F)c2)C1 (configuration not stated) | 8.003 |
| CCC1CN(C(=O)Cc2coc(-c3ccccc3)n2)CCO1 (configuration not stated) | -15.78 |
| COC(=O)C1(C)CCN(C(=O)NCCc2c(C)[nH]c3ccccc23)C1 (configuration not stated) | -5.132 |
| c1ccc(-c2cnc(CNC3CCCN(c4cccnn4)C3)o2)cc1 (configuration not stated) | -8.343 |
| COc1cccc2c1CCN(C(=O)NCc1nnc3ccccn13)C2 | -4.622 |
| CNC(=O)Cc1ccccc1NC(=O)N[C@H]1c2ccccc2C[C@H]1O | 73.79 |

| Compound | Percent Effect [%] |
| --- | --- |
| COCc1nc2cc(NCc3ccncc3)ccc2o1 | 5.074 |
| COc1ncnc2c1CCN(c1cc(C(F)(F)F)ncn1)CC2 | -19.6 |
| O=C(c1csc(Br)c1)N1CCCC(n2ccnc2)C1 (configuration not stated) | -1.444 |
| CN(Cc1ccc(-n2ccnc2)cc1)CC1CCCN1c1cccnn1 (configuration not stated) | 126.9 |
| CN(Cc1n[nH]c2c1CCCCC2)C(=O)c1cc(-c2cccn2C)n[nH]1 | 105.6 |
| COc1ccc(F)cc1S(=O)(=O)NCC(O)c1sccc1C (configuration not stated) | 28.76 |
| Cc1nonc1CN(C)c1nc(-c2cccnc2)nc2c1CCNC2 | 3.087 |
| O=C(O)C(F)(F)F.O=C1CC(c2ccccc2)C2(CCN(CC3CC3)CC2)N1 (configuration not stated) | -11.51 |
| CC(C)(C)c1cn2c(n1)C(CNCc1ccccn1)CCC2 (configuration not stated) | 10.69 |
| CN(CCc1ccccn1)C(=O)c1ccccc1F | -16.13 |
| COc1ccc(OC)c(C(O)CN2CCN(c3cccc(C)c3)CC2)c1 (configuration not stated) | 116.6 |
| CC[C@@]1(O)CCN(c2ncc(Cl)cc2F)C[C@H]1O | -11.81 |
| CC(C)C(=O)N1CCc2onc(C(=O)NCCN(C)C)c2C1.O=C(O)C(F)(F)F | 7.945 |
| CCn1ccnc1CN1CCN(C(C)C(=O)N2CCCCCC2)CC1 (configuration not stated) | 83.63 |
| CC(C)=CCn1ncc(N2CCOCC2)cc1=O | 1.937 |
| CCn1cnnc1C1CCN(C(=O)c2cccc(-n3cccc3)c2)CC1 | 173.7 |
